Experimental data reported in PubChem BioAssay (Tox21).
Results filed as inconclusive are left out. Where a call stands in place of a potency, no number is given. Unmarked numbers belong to inactive results. Activity calls are given as the source filed them. The call rests on the fitted dose curve; in most records, active means well fitted cell-killing curve with a large enough effect in the repeat runs; inconclusive means weak or mixed curves, or effect the other way; inactive means flat fitted curve, though single readings scatter.

Assay: cAMP Responsive Elements (CRE) small molecule agonists, cell-based qHTS assay: qHTS cell viability counter screen (AID 2060914); further: nearly all actives have a fitted effect of over 50% in size
Conditions: CRE-bla HEK293T viability, CellTiter-Glo luminescence, 5 h; series mostly up to 92.4 µM
How it was run: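 Cytotoxicity was measured as ATP luminescence (CellTiter-Glo, 30 min at room temperature) in the same wells as the CRE-bla FRET read-out. HEK293T CRE-bla cells had 3 h compound exposure at 37C/5% CO2.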

Q: For `COc1cc(OC)cc(OC)c1`, which Potency is on record?
A: inactive

Q: With `CC(=O)CC(=O)Nc1ccccc1C` as the compound, how does the Potency read?
A: inactive

Q: For `C[C@](N)(Cc1ccc(O)cc1)C(=O)O`, which activity change, negative = cytotoxicity is on record?
A: -8.98% [at 8.39 µM]

Q: With `CCCCCC/C=C\CCCCCCCC(=O)O` as the compound, how does the Potency read?
A: inactive

Q: With `c1ccc2cc(Nc3ccc(Nc4ccc5ccccc5c4)cc3)ccc2c1` as the compound, how does the Potency read?
A: inactive

Q: Which Potency does the source give for `COc1ccc(-c2coc3cc(O)cc(O)c3c2=O)cc1` here?
A: inactive

Q: Which Potency does the source give for `CC1=C(C(=O)O)N2C(=O)[C@@H](NC(=O)[C@H](N)C3=CCC=CC3)[C@H]2SC1` here?
A: inactive

Q: For `O=C(O)CP(=O)(O)O`, which Potency is on record?
A: inactive

Q: With `CN(C)c1ccc(C(c2ccccc2)c2ccc(N(C)C)cc2)cc1` as the compound, how does the Potency read?
A: inactive

Q: For `C1C[C@@H]2[C@H]3CC[C@H](C3)[C@@H]2C1`, which Potency is on record?
A: inactive

Q: With `CN(C)CCN1C(=O)c2ccccc2N(C)c2ccccc21` as the compound, how does the Potency read?
A: inactive

Q: For `O=C1CCC(N2C(=O)c3ccccc3C2=O)C(=O)N1` (stereo not given), which Potency is on record?
A: inactive

Q: With `C=O` as the compound, how does the Potency read?
A: inactive

Q: With `CCCCC(CC)COC(=O)c1ccc(N(C)C)cc1` (stereo not given) as the compound, how does the Potency read?
A: inactive

Q: With `C=C[Si](OC)(OC)OC` as the compound, how does the Potency read?
A: inactive

Q: For `COc1cc2c(cc1OC)CN(C(=O)[C@H](C)N[C@@H](CCc1ccccc1)C(=O)O)[C@H](C(=O)O)C2`, which Potency is on record?
A: inactive

Q: Which Potency does the source give for `O=C1CC2(CCCC2)CC(=O)N1CCCCN1CCN(c2ncccn2)CC1` here?
A: inactive

Q: With `CCCCCCCCCCCCCCCCC(=O)O` as the compound, how does the Potency read?
A: inactive

Q: For `Nc1ccc2cc3ccc(N)cc3nc2c1`, which Potency is on record?
A: inactive

Q: Which Potency does the source give for `COCCc1ccc(OCC2CO2)cc1` (stereo not given) here?
A: inactive

Q: For `CC(=O)O[C@@H]1C[C@@H]2CC[C@@]1(C)C2(C)C`, which Potency is on record?
A: inactive

Q: With `Nc1nc2ccc([N+](=O)[O-])cc2s1` as the compound, how does the Potency read?
A: inactive

Q: Which Potency does the source give for `CC(C)OC(=O)C(C)N(C(=O)c1ccccc1)c1ccc(F)c(Cl)c1` (stereo not given) here?
A: inactive

Q: Which Potency does the source give for `CC(=O)CC(=O)Nc1ccccc1` here?
A: inactive

Q: Which Potency does the source give for `Cc1ncc(CO)c(CO)c1O` here?
A: inactive

Q: For `CCc1oc2ccccc2c1C(=O)c1cc(I)c(O)c(I)c1`, which Potency is on record?
A: inactive

Q: With `CN1CCN(c2ccccc2/C=C2\SCCN(c3ccc(Cl)c(Cl)c3)C2=O)CC1` as the compound, how does the Potency read?
A: inactive

Q: With `CCCCCCCCCCOS(=O)(=O)O` as the compound, how does the Potency read?
A: inactive

Q: With `C=C(C)[C@@H]1CCC2=CCC[C@@H](C)[C@]2(C)C1` as the compound, how does the Potency read?
A: inactive

Q: Which Potency does the source give for `CC(C)(C)OC(=O)N1C[C@@H](F)C[C@H]1C(=O)O` here?
A: inactive

Q: With `O=C1CCCCO1` as the compound, how does the Potency read?
A: inactive

Q: Which Potency does the source give for `O=[N+]([O-])c1ccc2[nH]ncc2c1` here?
A: inactive

Q: With `O=C(Nc1ccc2c(c1)Cc1ccccc1-2)C(F)(F)F` as the compound, how does the Potency read?
A: inactive

Q: For `CCC(C(=O)OCCN1CCOC(c2ccccc2)C1C)c1ccccc1` (stereo not given), which Potency is on record?
A: inactive

Q: Which Potency does the source give for `COc1c(Br)cc(Br)c(C)c1Br` here?
A: inactive

Q: For `NC(=O)c1cc[n+](CC2=C(C(=O)[O-])N3C(=O)[C@@H](NC(=O)Cc4cccs4)[C@H]3SC2)cc1`, which Potency is on record?
A: inactive

Q: Which Potency does the source give for `O=C(O)c1cc(C(=O)O)cc([N+](=O)[O-])c1` here?
A: inactive

Q: For `NCCc1cnc[nH]1`, which Potency is on record?
A: inactive

Q: With `COc1ccc2c(c1)C(=O)N(CCc1ccc(S(=O)(=O)NC(=O)NC3CCCCC3)cc1)C(=O)C2(C)C` as the compound, how does the Potency read?
A: inactive

Q: With `CN1CCCCC1CCN1c2ccccc2Sc2ccc(S(C)=O)cc21` (stereo not given) as the compound, how does the Potency read?
A: inactive
